This is an account of results in PubChem BioAssay.

A short description of assay [1]: A549 cell viability effects, profiling panel, calcein-AM fluorescence, 48 h, basal (AID 1162). Note: test concentration not given here. The conditions noted are these: higher = more signal.
A short description of assay [2]: adipocyte viability effects, profiling panel, cell-based, 3T3-L1 adipocytes, calcein-AM fluorescence, 48 h, basal (AID 1163). Note: test concentration not given here. The following applies: 3T3-L1 adipocytes viability, higher = more signal.
The nature of assay [3]: HepG2 cell viability effects, profiling panel, calcein-AM fluorescence, 48 h, basal (AID 1164). Note: test concentration not given here. The conditions noted are these: higher = more signal.
Assay [4] is described as follows: MM1S cell viability effects, profiling panel, calcein-AM fluorescence, 48 h, basal (AID 1165).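 Note: viability of MM1S multiple myeloma cells under basal unstimulated conditions; test concentration not given here.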 The following applies: higher = more signal.
Assay [5] is described as follows: basal RPMI8226 viability, no added stimulus, profiling panel, cell-based, calcein-AM fluorescence, 48 h, PK04 Diversity Set (AID 1166).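 Note: cells grown under basal conditions without added stimulus; test concentration not given here.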 The conditions noted are these: RPMI8226 myeloma viability, higher = more signal.
Assay [6] in a line: basal HepG2 mitochondrial membrane potential changes, profiling panel, cell-based, JC-1 fluorescence, 24 h, 100 nL compound (AID 1167). Note: test concentration not given here. The conditions noted are these: higher = more signal.
Assay [7] is described as follows: basal 3T3-L1 adipocyte mitochondrial potential changes, profiling panel, cell-based, JC-1 fluorescence, 3T3-L1 adipocytes, 24 h, 100 nL compound (AID 1168). Note: test concentration not given here. The conditions noted are these: JC-1 mitochondrial fluorescence, higher = more signal, called active from +8 up or from −8 down.
Assay [8] in a line: basal RPMI8226 mitochondrial membrane potential changes, profiling panel, cell-based, JC-1 fluorescence, 24 h, 100 nL compound (AID 1169). Note: test concentration not given here. The following applies: RPMI8226 myeloma, JC-1 mitochondrial potential fluorescence, higher = more signal.
A short description of assay [9]: basal MM1S mitochondrial membrane potential changes, profiling panel, cell-based, JC-1 fluorescence, 24 h, 100 nL compound (AID 1170). Note: test concentration not given here. The following applies: higher = more signal.
A short description of assay [10]: A549 lung cancer cell viability effects, profiling panel, resazurin fluorescence, 24 h, PK04 Diversity Set (AID 1171). Note: test concentration not given here. The conditions noted are these: higher = more signal, called active from +8 up or from −8 down.
Assay [11] is described as follows: HepG2 liver cancer cell viability effects, profiling panel, resazurin fluorescence, 24 h, PK04 Diversity Set (AID 1172). Note: test concentration not given here. The following applies: higher = more signal. (Alamar Blue is a resazurin reagent that responds to reducing activity.)
A short description of assay [12]: basal S. cerevisiae growth modulation, no modifier, primary screen, OD600, strain BY4716, 24 h, basal condition (AID 1173). The conditions noted are these: OD600, 24 h, higher = more signal, called active from +8 up or from −8 down.
Assay [13] can be described thus: MM1S myeloma cell viability, profiling panel, resazurin fluorescence, basal, 24 h, PK04 Diversity Set (AID 1174).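 Note: MM1S multiple myeloma cell line; test concentration not given here.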 The following applies: higher = more signal, called active from +8 up or from −8 down.
Assay [14] addresses Dihydroorotate dehydrogenase (quinone), mitochondrial (Plasmodium falciparum (isolate 3D7)) (UniProt Q08210). As to the kind of experiment: PfDHODH enzyme inhibitors, primary screen, biochemical, C-terminal His tag, absorbance 600 nm (AID 1175).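 Note: recombinant parasite enzyme with a five histidine tag at its C terminus; test concentration not given here.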 The conditions noted are these: DCIP absorbance 600 nm, higher = more signal, called active from +8 up or from −8 down.
Assay [15] in a line: P. aeruginosa biofilm formation inhibitors, primary screen, strain PAO1, LB-PBS medium, absorbance 600 nm (AID 1176). Note: test concentration not given here. The conditions noted are these: P. aeruginosa PAO1 growth/biofilm, A600, 12 h; higher = more signal.
Assay [16] in a line: S. cerevisiae RM11-1a growth modifiers, primary screen, strain RM11-1a, OD600, basal, 24 h (AID 1177).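 Note: cultures grown under basal conditions with no added stressor; test concentration not given here.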 The following applies: OD600, 24 h, higher = more signal, called active from +8 up or from −8 down.
The nature of assay [17]: E. coli acrAB mutant growth effects, primary screen, E. coli filamentation inducers, strain DRC39, OD650, 24 h (AID 1178).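 Note: growth measured as culture turbidity by optical density at 650 nm; test concentration not given here.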 The following applies: higher = more signal, called active from +8 up or from −8 down.
Assay [18] in a line: E. coli acrAB mutant growth effects, primary screen, E. coli filamentation inducers, strain DRC39, OD650, 48 h (AID 1179).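 Note: screen aims at cell division blockers that make cells filament.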 The following applies: E. coli DRC39 delta-acrAB growth, higher = more signal, called active from +8 up or from −8 down.
Assay [19] can be described thus: RPMI8226 myeloma cell viability, profiling panel, resazurin fluorescence, basal, 24 h, PK04 Diversity Set (AID 1180).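 Note: RPMI8826 multiple myeloma cell line at 5000 cells per well; test concentration not given here.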 The following applies: higher = more signal.
The target in assay [20] is E3 ubiquitin-protein ligase XIAP (Homo sapiens) (UniProt P98170). As to the kind of experiment: XIAP binders, primary screen, biophysical, small-molecule microarray, fluorescence 635 nm (AID 1181).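 Note: score merges 667 nm emission and signal to noise over triplicate slides.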 The following applies: small-molecule microarray binding, higher = more signal.
E3 ubiquitin-protein ligase XIAP (Homo sapiens), sequence (P98170 whole entry, looked up): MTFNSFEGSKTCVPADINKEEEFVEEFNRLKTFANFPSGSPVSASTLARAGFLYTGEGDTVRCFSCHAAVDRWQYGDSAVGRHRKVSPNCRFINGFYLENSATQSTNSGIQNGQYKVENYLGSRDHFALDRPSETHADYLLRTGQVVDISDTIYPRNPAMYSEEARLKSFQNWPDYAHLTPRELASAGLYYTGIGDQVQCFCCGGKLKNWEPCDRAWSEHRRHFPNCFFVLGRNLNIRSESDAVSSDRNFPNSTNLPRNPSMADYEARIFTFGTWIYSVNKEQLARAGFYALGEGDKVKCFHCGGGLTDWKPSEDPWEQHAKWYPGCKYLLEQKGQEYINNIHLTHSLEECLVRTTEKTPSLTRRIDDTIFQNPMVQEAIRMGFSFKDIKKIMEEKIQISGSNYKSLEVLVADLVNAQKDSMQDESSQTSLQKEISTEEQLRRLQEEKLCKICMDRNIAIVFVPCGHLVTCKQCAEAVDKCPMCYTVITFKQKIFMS

Calls of active or inactive are those of the source. Unless noted, the rule behind the calls is not given here.

Dihydroorotate dehydrogenase (quinone), mitochondrial (Plasmodium falciparum (isolate 3D7)), sequence (Q08210 whole entry, looked up): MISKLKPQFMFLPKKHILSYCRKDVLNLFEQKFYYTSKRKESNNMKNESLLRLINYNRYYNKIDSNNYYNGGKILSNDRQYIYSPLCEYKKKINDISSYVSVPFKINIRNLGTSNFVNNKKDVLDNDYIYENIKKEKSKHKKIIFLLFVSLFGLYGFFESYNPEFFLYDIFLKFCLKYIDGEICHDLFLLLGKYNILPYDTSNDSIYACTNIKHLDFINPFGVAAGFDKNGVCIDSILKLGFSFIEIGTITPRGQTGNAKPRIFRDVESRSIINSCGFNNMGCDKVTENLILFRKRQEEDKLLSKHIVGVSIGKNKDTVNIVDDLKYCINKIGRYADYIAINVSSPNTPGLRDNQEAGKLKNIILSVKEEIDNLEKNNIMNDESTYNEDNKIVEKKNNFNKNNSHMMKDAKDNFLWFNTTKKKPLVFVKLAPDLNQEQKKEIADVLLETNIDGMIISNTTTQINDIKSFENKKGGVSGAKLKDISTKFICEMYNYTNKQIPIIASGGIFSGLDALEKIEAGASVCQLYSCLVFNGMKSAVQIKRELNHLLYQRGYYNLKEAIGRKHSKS

Consider `C[N+](C)(C)CCCCCCNC(=O)[C@@H]1C[C@@H]2C(=O)N3CCC[C@H]3C(=O)N2[C@@H]1c1ccc(O)cc1`, for which the z-score was -0.134 in [1]; -0.329 in [2]; -0.526 in [3]; -0.403 in [4]; -0.106 in assay [5]; -1 in assay [6]. The z-score was -0.362 (inactive) in assay [7]; -0.101 in assay [8]; -0.637 in [9]; 1.78 (inactive) in assay [10]; 1.4 in [11]; -0.827 (inactive) in [12]. The z-score in assay [13] is 1.02 (inactive); in assay [15], -0.984 (inactive); in assay [16] it was -0.0176 (inactive); in assay [17] it was 0.0464 (inactive); in assay [18], -0.207 (inactive); in [19] it was 0.441. Besides, the composite z-score in assay [14] is -1.53 (inactive); in assay [20] it was -0.169.

For the compound `CCCC=C(CCC)[C@@H](NP(=O)(c1ccccc1)c1ccccc1)c1ccc(-c2ccccc2)cc1`, the z-score in [1] was -1.51; in assay [2], -0.933; in [3], -1.47; in assay [4], -1.67; in [5] it was -2.96; in assay [6], -4.76. For the same compound, the z-score in assay [7] is 0.74 (inactive); in assay [8], -0.343; in assay [9], -2.36; in assay [10] it was 0.647 (inactive); in [11] it was 0.127; in assay [12] it was 2.21 (inactive). Also, the z-score was -1.16 (inactive) in assay [13]; -0.511 (inactive) in [15]; 1.42 (inactive) in [16]; -0.492 (inactive) in assay [17]; 0.477 (inactive) in [18]; -1.72 in [19]. Also, the composite z-score in [14] is 0.23 (inactive); in [20], 0.144.

Regarding `CCOC(=O)C=Cc1cccc(C)c1O`, the z-score in [1] is -0.877; in [2], 0.407; in [3], -0.833; in assay [4] it was -0.536; in [5] it was -0.731; in assay [6] it was -0.768. Also, the z-score in [7] is -0.0308 (inactive); in [8] it was -0.642; in [9], -1.16; in assay [10], -0.871 (inactive); in [11], -0.156; in assay [12], -10.7 (active). In addition, the z-score in [13] was -0.753 (inactive); in assay [15], 0.0236 (inactive); in assay [16], -4.67 (inactive); in [17], 0.0457 (inactive); in assay [18], -0.944 (inactive); in assay [19], -0.529. Also, the composite z-score in [14] was -0.892 (inactive); in [20] it was 0.0533.

`C=C(C(=O)CC[C@H](OC(=O)c1ccccc1-c1ccccc1C(=O)O)c1cccc(OCCO)c1)C(C)C`: the z-score was -0.613 in assay [1]; 0.422 in assay [2]; -0.502 in assay [3]; -3.07 in assay [4]; -1.52 in assay [5]; -1.68 in assay [6]. Further, the z-score was -0.156 (inactive) in assay [7]; 0.248 in assay [8]; 0.618 in assay [9]; -0.701 (inactive) in assay [10]; -0.862 in assay [11]; -0.907 (inactive) in [12]. The z-score in [13] was -0.69 (inactive); in [15] it was 0.804 (inactive); in [16], -0.427 (inactive); in assay [17] it was -1.08 (inactive); in assay [18], -1.03 (inactive); in [19] it was -0.69. Besides, the figures for the composite z-score in [14] and in assay [20] were -0.23 (inactive) and 0.0617, respectively.

On to `CC1CC/C=C\[C@H]2OC34C=CCN(Cc5ccccc5)C(=O)[C@H]3N(C(CO)C(C)C)C(=O)[C@@H]4C2C(=O)O1` (stereo not given in full), for which the z-score in assay [1] was 0.743; in assay [2], 0.493; in [3], 0.539; in [4] it was 0.947; in assay [5] it was 0.847; in assay [6] it was -0.213. Moreover, the z-score in assay [7] was 0.000812 (inactive); in [8] it was -0.795; in assay [9], -0.0133; in [10], 0.0401 (inactive); in assay [11], 0.145; in assay [12], 0.325 (inactive). Also, the z-score in assay [13] is 0.325 (inactive); in assay [15], 0.205 (inactive); in [16], 0.558 (inactive); in assay [17], 0.426 (inactive); in assay [18] it was 0.523 (inactive); in assay [19], 0.775. The figures for the composite z-score in assay [14] and in [20] were -0.841 (inactive) and -0.211, respectively.

For the compound `NC(=O)[C@H]1[C@@H]2C(=O)O[C@@H](c3ccccc3)[C@@H](c3ccccc3)N2[C@@H](c2ccc(OCCO)cc2)[C@]12C(=O)Nc1ccc(C#CCCO)cc12`, the z-score is 0.0067 in assay [1]; 0.272 in [2]; 0.456 in [3]; 0.227 in assay [4]; 0.167 in [5]; -0.202 in assay [6]. Further, the z-score in [7] is -0.383 (inactive); in [8], -0.398; in [9], -1.18; in assay [10], -0.0196 (inactive); in assay [11] it was -0.0423; in assay [12], 0.704 (inactive). For the same compound, the z-score in [13] was -0.245 (inactive); in assay [15] it was 0.35 (inactive); in assay [16], 1.78 (inactive); in assay [17], -0.0157 (inactive); in assay [18] it was 0.0992 (inactive); in [19], -0.169. In addition, the composite z-score is -0.624 (inactive) in assay [14] and -0.0884 in assay [20].

`CCCCCCCCCCC(O)C1C=CC2C(=O)N(c3ccccc3)C(=O)C2N1Nc1ccc(C#N)cc1` (stereo not given): the z-score is -2.09 in assay [1]; 0.0958 in assay [2]; -4.9 in assay [3]; -3.73 in assay [4]; -4.13 in assay [5]; -3.28 in assay [6]. Besides, the z-score in [7] is -0.15 (inactive); in [8], -0.939; in assay [9] it was -0.469; in assay [10], -0.186 (inactive); in assay [11] it was -2.08; in [12], 1.18 (inactive). Further, the z-score in assay [13] was -0.653 (inactive); in assay [15], 0.571 (inactive); in [16], 1.25 (inactive); in assay [17] it was -0.275 (inactive); in assay [18], 0.598 (inactive); in assay [19] it was -2.09. For the same compound, the composite z-score in [14] is 0.481 (inactive); in [20] it was 1.38.

With `CCC1=C2CN(Cc3ccccc3)[C@@H](C(=O)Cc3ccccc3)C2C=CCC1` (stereo not given in full), the z-score in [1] was 0.0398; in assay [2], 1.47; in assay [3] it was -0.342; in assay [4] it was 0.435; in assay [5], -0.96; in assay [6] it was 0.821. Also, the z-score in assay [7] was 0.152 (inactive); in assay [8], 0.424; in [9], -0.948; in [10], 0.822 (inactive); in [11] it was 0.999; in [12] it was -3.13 (inactive). For the same compound, the z-score in assay [13] was -0.192 (inactive); in assay [15] it was -1.61 (inactive); in assay [16], 0.129 (inactive); in assay [17], 0.941 (inactive); in [18], -0.0333 (inactive); in assay [19] it was -0.0509. Further, the composite z-score in assay [14] is -3.14 (inactive); in assay [20], 0.0554.

On to `COc1ccc([Si](C)(C)[C@@H]2[C@@H](CC(=O)N3CCC[C@H]3CO)O[C@]3(C(=O)N(Cc4cccc(N5C(=O)COc6ccccc65)c4)c4ccccc43)[C@H]2C)cc1`, for which the z-score is -0.97 in assay [1]; 0.441 in [2]; -4.31 in [3]; -2.96 in assay [4]; -3.83 in assay [5]; -1.81 in assay [6]. The z-score was -1.01 (inactive) in [7]; -0.975 in assay [8]; -2 in assay [9]; -2.13 (inactive) in assay [10]; -1.58 in [11]; 0.107 (inactive) in [12]. Further, the z-score in [13] was -3.43 (inactive); in assay [15] it was 0.425 (inactive); in assay [16], 0.0195 (inactive); in assay [17], 0.719 (inactive); in assay [18], 0.374 (inactive); in [19], -5.39. Moreover, the results for the composite z-score in assay [14] and in [20] were -1.54 (inactive) and -0.102, respectively.
